Measured values: PubChem BioAssay AID1851 (National Center for Advancing Translational Sciences (NCATS), 2009)
Hit rate of the full screen: of about 16,000 compounds, about 5,700 (36%) were called active. About 24% were inconclusive and are not listed. Calls come from the whole dose curve; as a rule, active = well fitted curve in the direction sought with a large enough effect; inconclusive = small, poorly fitted or top-dose-only effect, or effect the other way; inactive = no such curve, though single readings can be large or run the other way. Some of the results follow.

molecular target: Cytochrome P450 1A2 (Homo sapiens) (UniProt P05177); test: Cytochrome panel assay with activity outcomes; settings: recombinant CYP, pro-luciferin dealkylation, luminescence, p450-cyp1a2; series mostly up to 57.1 µM
% is set by controls: 0 for no effect and ±100 for the full control effect.

Cytochrome P450 1A2 (Homo sapiens), sequence (P05177 whole entry, looked up): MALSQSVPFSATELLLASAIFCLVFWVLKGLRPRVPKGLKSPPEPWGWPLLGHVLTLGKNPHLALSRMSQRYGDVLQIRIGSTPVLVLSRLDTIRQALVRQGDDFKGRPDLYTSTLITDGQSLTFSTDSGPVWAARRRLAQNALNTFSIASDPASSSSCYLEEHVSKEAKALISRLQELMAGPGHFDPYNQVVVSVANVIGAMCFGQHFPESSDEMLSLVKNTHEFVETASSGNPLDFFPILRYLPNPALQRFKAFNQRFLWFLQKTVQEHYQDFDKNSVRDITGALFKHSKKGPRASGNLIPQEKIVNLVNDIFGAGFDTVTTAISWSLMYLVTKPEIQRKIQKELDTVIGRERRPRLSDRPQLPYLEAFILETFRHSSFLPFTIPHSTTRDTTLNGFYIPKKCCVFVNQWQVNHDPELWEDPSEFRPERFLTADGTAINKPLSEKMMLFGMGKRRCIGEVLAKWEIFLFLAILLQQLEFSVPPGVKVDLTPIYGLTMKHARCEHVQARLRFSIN

Structure (SMILES)	AC50	activity, negative = inhibition
CCOc1ccccc1Oc1coc2cc(OC)ccc2c1=O	5.01 µM (active)	
OCC1CCCN(Cc2ccc(-c3ccccc3)cc2)C1 (stereo not drawn)	inactive	
NC1=C2NC=N[C@@H]2N(C/C=C\c2ccccc2)C=N1		-12.4% [at 2.29 µM] (inactive)
Cc1ccc(N=Nc2c(=O)[nH]n3c(C)cc(C)nc23)cc1	12.6 µM (active)	
COc1ccccc1NC(=S)NC(=O)c1ccc(-c2ccc(Cl)cc2)o1	2.82 µM (active)	
CCN(CC)CCOC(=O)c1cc(Cl)c(N)cc1OC	12.6 µM (active)	
c1ccc(Cc2nnc(Sc3ccccc3)c3ccccc23)cc1	17.8 µM (active)	
CC(C)C[C@@H](N)C(=O)Nc1ccc2ccccc2c1	1.58 µM (active)	
Fc1ccc(CN(C2=NCCN2)c2c(Cl)cccc2Cl)cc1	inactive	
Cc1cccc(CNc2cc(-c3cccc(C#N)c3)ncn2)c1	0.158 µM (active)	
COc1ccc(C2C(C#N)=C(N)Oc3n[nH]c(C)c32)cc1CN1CCN(c2ccc(F)cc2)CC1 (stereo not drawn)	inactive	
COc1ccccc1S(=O)(=O)Nc1ccc(-c2nnc3n2CCCCC3)cc1	inactive	
N[C@H](C(=O)O)[C@H](N)C(=O)O		-13.3% [at 11.4 µM] (inactive)
COc1ccc(-c2coc3cc4oc(=O)cc(C)c4cc23)cc1F	2 µM (active)	
COc1ccc(-c2cc(-c3cc(F)ccc3O)[nH]n2)cc1OC	6.31 µM (active)	
O=C1c2ccccc2C(=O)N1CC1CCCO1 (stereo not drawn)	14.1 µM (active)	
Clc1ccc(Cc2nc(-c3cccnc3)no2)cc1	1 µM (active)	
N#Cc1nc(-c2cccs2)oc1NCc1ccccc1	1.12 µM (active)	
COc1ccccc1CNc1ccnc(-c2ccccc2Cl)n1	5.01 µM (active)	
COc1ccc(-n2c(=O)c(-c3ccc(F)cc3)nc3cncnc32)cc1	inactive	
COc1ncc2nc(C)c(=O)n(-c3ccccc3)c2n1	5.01 µM (active)	
CC(=O)Nc1cccc(N2C(=O)CCC2=O)c1	inactive	
O=C(O)CC1(CC(=O)O)Nc2ccccc2SC1=O		2.04% [at 2.29 µM] (inactive)
CCc1cc2c(=O)c(-c3nc4ccccc4n3C)c(C)oc2c(CN(CC)CC)c1O	inactive	

Structure (SMILES)	AC50	activity, negative = inhibition
Nc1nnc(SCCOc2cccc(Br)c2)s1	5.01 µM (active)	
CCOc1cc(/C=N/O)cc(Cl)c1OC	1.41 µM (active)	
O=C1CCC(c2ccccc2)(c2ccccc2)CC1		-13.3% [at 11.4 µM] (inactive)
Cc1sc(N)c(C(=O)c2cccc(C(F)(F)F)c2)c1C	15.8 µM (active)	
CCCCn1c(SC(C)C(N)=O)nc2cc(C(=O)OC)ccc2c1=O (stereo not drawn)	1.78 µM (active)	
CCCC(=O)NCCc1c2n(c3ccc(OC)cc13)Cc1ccccc1-2	2.51 µM (active)	
CN(C)CCN1C(=O)C(O)=C(C(=O)c2cc3ccccc3o2)C1c1cccc(Br)c1 (stereo not drawn)	inactive	
O=C(NNS(=O)(=O)c1ccc(Cl)cc1)C1CCN(Cc2ccccc2)CC1	inactive	
CN(CCCNC(=O)C1CCC(=O)N1Cc1ccccc1Cl)c1ccccc1 (stereo not drawn)	inactive	
Cc1nnc(-c2cnn(-c3ccccc3)c2N)n1Cc1ccc(F)cc1	inactive	
CCSc1c(C(=O)NC)ccc2c1C(=O)c1ccccc1C2=O	0.316 µM (active)	
CCN1C(=O)[C@@H]2[C@H]3C(=CC[C@H]2C1=O)C(=O)[C@H]1OC1[C@H]3O (stereo partly drawn)		-3.23% [at 11.4 µM] (inactive)
Cc1ccc(NC(=O)c2cc([N+](=O)[O-])ccc2NCc2cccnc2)cc1Cl	0.126 µM (active)	
Cc1ccc2c(c1)N(CCC(=O)NCCN1CCOCC1)C(=O)CO2	inactive	
CCC(C)NC(=O)C1CCCN(C(=O)NC2CCCCC2)C1 (stereo not drawn)	inactive	
COc1ccc(CNCCc2ccccc2)cc1OCC(N)=O	inactive	
CN[C@@H]1NC(=O)c2ccccc2N1Cc1ccc(F)cc1		-7.56% [at 2.29 µM] (inactive)
O=C(Cc1ccccc1)NCCSCc1ccc(Cl)cc1	7.08 µM (active)	
C[C@@H]1C[C@H](OC(=O)[C@@H](O)c2ccccc2)CC(C)(C)N1C	inactive	
CS(=O)(=O)N1CCN(c2ccccc2NC(=O)c2ccc(Br)o2)CC1	14.1 µM (active)	
O=C(OCc1ccc(Cl)cc1Cl)c1cccnc1Cl	1 µM (active)	
COc1ccc(C(=O)c2ccccc2)c(O)c1	1.58 µM (active)	
CC[C@H](CN(C)C)C(=O)c1ccco1		-9.05% [at 11.4 µM] (inactive)
CCCn1c(=O)c2[nH]c(-c3ccccc3)nc2n(CCC)c1=O	0.0794 µM (active)	

Structure (SMILES)	AC50	activity, negative = inhibition
Cc1cc(=O)oc(C)c1C(=O)Nc1ccc(Cl)cn1	inactive	
CCOC(=O)c1oc2ccccc2c1NC(=O)c1cc(OC)cc(OC)c1	0.794 µM (active)	
COC(=O)[C@H](N)Cc1ccc(Cl)cc1	3.16 µM (active)	
Cc1cccc(N(NC(=O)C(C)(C)O)C(=O)c2ccccc2)c1	inactive	
O=C1CCC(c2ccccc2)=NN1c1nc2ccccc2s1	0.398 µM (active)	
COC(=O)CSc1nc(C)cc(C(F)(F)F)c1C#N	2 µM (active)	
CN(C)CCNC(=O)C1CCCNC1=O (stereo not drawn)	inactive	
COc1ccccc1-c1ccc2ncnc(NCc3cccnc3)c2c1	0.794 µM (active)	
Cc1cc(C)n(-c2ccc(Cl)c(C(=O)O)n2)n1	inactive	
Cc1ccc(C(=O)C2CCNCC2)cc1	inactive	
CC1CCN(c2cc(N3CCC(C)CC3)c([N+](=O)[O-])cc2/C=C(\C#N)c2nn(-c3ccccc3)c(N)c2C#N)CC1	inactive	
COCCN1CN=C(Nc2nc3ccccc3s2)NC1	inactive	
O=C(NOC(=O)c1cc(Br)ccc1Cl)c1cccs1	inactive	
CCC(C)N1C(=O)S/C(=C/c2ccc(Sc3nc4ccccc4[nH]3)o2)C1=O (stereo not drawn)	2 µM (active)	
CCN1CCN(c2nn3c(=O)c4ccccc4nc3c3ccccc23)CC1	6.31 µM (active)	
CCc1ccccc1NC(=O)CSc1nc(-c2ccccc2)nn1C(=O)c1cccc([N+](=O)[O-])c1	3.16 µM (active)	
COc1ccc(/C=N\NC(=O)C2C(=O)NCC2c2ccccc2)cc1O (stereo not drawn)	inactive	
CCOc1ccc(C2=Nn3c(nnc3-c3ccco3)SC2)cc1	2 µM (active)	
Cc1ccccc1CSc1nnc(-c2cccs2)n1Cc1ccco1	4.47 µM (active)	
CCCn1nc(Oc2nc(NCC)nc(NC(C)C)n2)ccc1=O	inactive	
CSc1nsc(SC)c1C(=O)Nc1ccc(C)cc1	7.08 µM (active)	
COc1ccc(CC(NC(C)=O)C(=O)NC2CCN(C(=O)Nc3ccc(Cl)cc3)CC2)cc1OC (stereo not drawn)	inactive	
COC(=O)c1c(C)[nH]c(C)c1C(=O)c1ccccc1Cc1ccccc1	0.251 µM (active)	
COC(=O)N1CCC2(CC1)CCN(c1cccc(-c3ccccc3)c1)CC2	inactive	

Structure (SMILES)	AC50	activity, negative = inhibition
CCC(=O)NCc1c(Cl)cccc1-n1cccc1	14.1 µM (active)	
Cc1ccc(S(=O)(=O)NC(CC(C)C)C(=O)Oc2ccc3c4c(c(=O)oc3c2)CCC4)cc1 (stereo not drawn)	3.98 µM (active)	
Cc1c2c(nc3c(C(=O)NC4CCCC4)cnn13)CCCC2	2.82 µM (active)	
Cc1nnc(NC(=O)c2oc3c(ccc4ccccc43)c2C)s1	0.2 µM (active)	
CC[N+](C)(CC)CCC[n+]1c(-c2ccccc2)c2cc(N)ccc2c2ccc(N)cc21	12.6 µM (active)	
CCOc1ccc(NCc2nnc(SCc3ccccc3Cl)n2-c2ccccc2)cc1	7.08 µM (active)	
CC(C)(C)C(=O)[C@H]([C@@H](c1ccccc1)N1CCOCC1)N1CCOCC1		-6.91% [at 11.4 µM] (inactive)
O=C(c1cnccn1)N1CCC2(CC1)CCN(c1ccccc1)CC2	inactive	
O=C(c1ccncc1)N1CCC2(CC1)CN(Cc1cc(C(F)(F)F)cc(C(F)(F)F)c1)C2	inactive	
Cc1cc2ccccc2c(=O)n1CC(=O)NCC(=O)N1CCCC1	inactive	
Nc1ccc(N(c2ccccc2)c2ccc(N)cc2)cc1	17.8 µM (active)	
COc1ccc([C@H]2Sc3ccccc3N(CCN(C)C)C(=O)[C@H]2OC(C)=O)cc1	inactive	
Cc1nnc(SCC2=C(C(=O)O)N3C(=O)[C@@H](NC(=O)Cn4cnnn4)[C@@H]3SC2)s1	inactive	
Cc1nc(S(=O)(=O)NC2CCCCC2)c(C#N)c(C)c1Cl	10 µM (active)	
CN(C)CCSCCO		-14.3% [at 2.29 µM] (inactive)
c1ccc(-c2nc(N3CCCCCC3)nc(-n3ccnc3)n2)cc1	1.26 µM (active)	
NC(N)=N/N=C\c1ccc(C2CCNCC2)cc1		-12% [at 2.29 µM] (inactive)
CCOC(=O)c1oc2ccccc2c1NC(=O)c1ccc(S(=O)(=O)N(C)C)cc1	12.6 µM (active)	
CC(C)(C)NC[C@H](O)COc1cccc2c1CCC(=O)N2	inactive	
COCCNC(=O)CCn1nc(-c2ccc(Cl)cc2)ccc1=O	inactive	
COc1cc2c3cc1Oc1c(OC)c(OC)cc4c1[C@@H](Cc1ccc(O)c(c1)Oc1ccc(cc1)C[C@@H]3N(C)CC2)CN(C)C4		-11.1% [at 11.4 µM] (inactive)
